This excerpt belongs to a sample that is enriched for hits.
IDE exosite inh = exo-site inhibitors of human IDE, primary screen, biochemical, fluorescence anisotropy, probe displacement; AID 1259349, 2017; Insulin-degrading enzyme (Homo sapiens), P14735; z-score at 20 µM; 17,000 compounds, 6.3% hits; purified IDE, FL-6b probe fluorescence polarization; active compounds read low;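 active = z-score of -3 or lower, meaning strong loss of probe binding signal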;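 note: His-tagged human IDE residues 42-1019 made in E. coli with 30 nM FL-6b probe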
Target sequence (P14735 42-1019 limits assumed): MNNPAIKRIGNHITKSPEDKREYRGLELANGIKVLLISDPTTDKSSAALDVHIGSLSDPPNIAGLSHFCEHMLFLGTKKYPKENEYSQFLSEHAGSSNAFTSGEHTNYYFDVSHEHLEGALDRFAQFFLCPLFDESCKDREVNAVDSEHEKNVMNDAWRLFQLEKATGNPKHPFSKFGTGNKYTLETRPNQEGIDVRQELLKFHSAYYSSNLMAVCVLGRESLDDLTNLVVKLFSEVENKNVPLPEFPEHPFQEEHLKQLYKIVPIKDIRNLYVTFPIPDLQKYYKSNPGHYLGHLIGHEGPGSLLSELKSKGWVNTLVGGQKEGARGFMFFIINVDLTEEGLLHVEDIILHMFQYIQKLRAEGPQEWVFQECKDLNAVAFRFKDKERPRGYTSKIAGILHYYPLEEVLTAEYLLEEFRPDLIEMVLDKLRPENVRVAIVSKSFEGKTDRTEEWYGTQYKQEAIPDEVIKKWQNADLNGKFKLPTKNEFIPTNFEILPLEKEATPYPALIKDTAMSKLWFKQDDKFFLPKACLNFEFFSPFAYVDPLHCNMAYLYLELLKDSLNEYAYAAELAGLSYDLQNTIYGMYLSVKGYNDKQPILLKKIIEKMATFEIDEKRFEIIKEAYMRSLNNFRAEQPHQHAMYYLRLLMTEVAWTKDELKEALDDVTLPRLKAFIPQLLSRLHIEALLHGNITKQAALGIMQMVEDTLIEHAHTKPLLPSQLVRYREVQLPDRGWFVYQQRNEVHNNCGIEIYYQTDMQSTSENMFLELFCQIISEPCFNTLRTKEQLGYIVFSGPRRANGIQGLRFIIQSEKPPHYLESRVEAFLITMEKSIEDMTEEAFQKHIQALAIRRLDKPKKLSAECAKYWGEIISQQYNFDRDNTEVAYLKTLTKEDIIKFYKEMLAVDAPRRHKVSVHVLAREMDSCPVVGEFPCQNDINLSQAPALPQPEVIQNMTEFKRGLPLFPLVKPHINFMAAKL
A number is an active result; n = inactive.

SMILES | IDE exosite inh
COc1ccc2c3c([nH]c2c1)[C@H](CO)N(Cc1ccncc1)CC31CN(C(=O)CN(C)C)C1 | n
O=C(Nc1ccccc1)N1CC(=O)N2[C@H](CO)[C@@H](c3ccc(-c4ccc(F)cc4)cc3)[C@H]2C1 | n
O=C(CC1CC1)N1CC(=O)N2[C@@H](CO)[C@H](c3ccc(-c4ccccc4)cc3)[C@@H]2C1 | n
Cc1cccc(-c2ccc([C@H]3[C@H](CO)N4C(=O)CN(C(=O)c5cnccn5)C[C@@H]34)cc2)c1 | -14
C/C=C/c1ccc([C@H]2[C@@H](CO)N(C(C)=O)[C@H]2CNC(=O)c2ccccc2)cc1 | n
O=C(CC1CC1)N1CC(=O)N2[C@@H](CO)[C@@H](c3ccc(-c4cccnc4)cc3)[C@@H]2C1 | n
Cc1ccc(-c2ccc([C@H]3[C@@H](CO)N4C(=O)CN(C(=O)Nc5ccc(F)cc5)C[C@H]34)cc2)cc1 | n
CCC(=O)N1[C@H](CNC(=O)COC)[C@@H](c2ccc(-c3ccccc3)cc2)[C@@H]1CO | -3.46
COCC(=O)N1CCCCN2[C@H](CO)[C@@H](c3ccc(-c4ccc(OC)cc4)cc3)[C@H]2C1 | n
COc1ccc2c3c(n(C)c2c1)[C@H](CO)N(C(=O)CN(C)C)CC31CCN(S(C)(=O)=O)CC1 | n
C[C@H]1CC=CC[C@@H](c2ccc3c(c2)OCO3)NC(=O)[C@H](C)N(C)C(=O)c2ccccc2O1 (mixture of isomers) | n
CN(C)C(=O)c1cccc(-c2ccc([C@@H]3[C@@H](CO)N4C(=O)CN(C(=O)C5CC5)C[C@H]34)cc2)c1 | n
CCCC#Cc1ccc([C@H]2[C@H](CO)N3CCCCN(Cc4cncnc4)C[C@@H]23)cc1 | n
Cc1ccccc1S(=O)(=O)N1CC(=O)N2[C@@H](CO)[C@H](c3ccc(C#CCC4CCCC4)cc3)[C@@H]2C1 | n
COCC#Cc1ccc([C@H]2[C@@H](CO)N3CCCCN(Cc4cncnc4)C[C@@H]23)cc1 | n
CCCN(C)C[C@@H]1OCCCC[C@@H](C)Oc2ccc(NC(=O)CCCN(C)C)cc2C(=O)N([C@H](C)CO)C[C@H]1C | n
C[C@H](CO)N1C[C@H](C)[C@@H](CN(C)S(=O)(=O)c2ccc(F)cc2)OCCCC[C@H](C)Oc2ccc(N(C)C)cc2C1=O | n
CO[C@H]1CC[C@H]2CCOc3ccc(C#N)cc3C(=O)N(C)[C@@H](C)C(=O)N(C)C[C@H]1O2 | n
Cn1cnc(S(=O)(=O)N2CCCCN3[C@H](CO)[C@H](c4ccc(-c5ccccc5)cc4)[C@H]3C2)c1 | n
O=C(CN1CCOCC1)N1CCCCN2[C@H](CO)[C@@H](c3ccc(C#Cc4ccccc4F)cc3)[C@H]2C1 | -3.9
COCC#Cc1ccc([C@@H]2[C@@H](CO)N3CCCCN(C(=O)NC4CCCC4)C[C@@H]23)cc1 | n
C[C@H](CO)N1C[C@H](C)[C@H](CN(C)S(=O)(=O)c2ccc(F)cc2)OCCCC[C@H](C)Oc2ccc(N(C)C)cc2C1=O | n
Cc1cccc(-c2ccc([C@@H]3[C@@H](CO)N4C(=O)CN(C(=O)c5cnccn5)C[C@@H]34)cc2)c1 | -18
Cn1cnc(S(=O)(=O)N2CCCCN3[C@H](C2)[C@@H](c2ccc(-c4ccccc4)cc2)[C@@H]3CO)c1 | n
COCC(=O)N1CCCCN2[C@@H](CO)[C@@H](c3ccc(-c4ccc(OC)cc4)cc3)[C@@H]2C1 | n
SMILES | IDE exosite inh
O=C(Nc1ccccc1F)N1CC(=O)N2[C@@H](CO)[C@H](c3ccc(-c4ccc(F)cc4)cc3)[C@@H]2C1 | n
C/C=C/c1ccc([C@@H]2[C@H](CO)N[C@H]2CNC(=O)c2ccccc2F)cc1 | n
CC(C)C#Cc1ccc([C@H]2[C@@H](CO)N3CCCCN(C(=O)NC(C)C)C[C@@H]23)cc1 | n
CCCNC(=O)N1CC2(C1)[C@H](c1ccccc1)[C@@H](CO)N2Cc1ccc(Cl)cc1 | n
Cc1cccc(-c2ccc([C@H]3[C@@H](CO)N4C(=O)CN(C(=O)c5cnccn5)C[C@H]34)cc2)c1 | -12
CCCNC(=O)N1CC(=O)N2[C@H](CO)[C@@H](c3ccc(-c4ccc(F)cc4)cc3)[C@@H]2C1 | n
CCCC#Cc1ccc([C@@H]2[C@@H](CO)N3C(=O)CN(S(=O)(=O)Cc4ccccc4)C[C@H]23)cc1 | n
CN(C)CC(=O)N1[C@@H](C#N)[C@@H](c2ccccc2-c2ccc(C(=O)N(C)C)cc2)[C@@H]1CO | n
Cn1cnc(S(=O)(=O)N2CCCCN3[C@H](CO)[C@H](c4ccc(-c5ccccc5F)cc4)[C@@H]3C2)c1 | n
C[C@H]1CC=CC[C@@H](c2ccccc2)NC(=O)[C@H](C)N(C)C(=O)c2ccccc2O1 (mixture of isomers) | n
COCC(=O)N1CC(=O)N2[C@H](C1)[C@@H](c1ccc(C#CC3CCCCC3)cc1)[C@@H]2CO | -11
COCC(=O)Nc1ccc2c(c1)C(=O)N(C)[C@H]1CC[C@@H](CC(=O)NC3Cc4ccccc4C3)O[C@@H]1CO2 | n
COc1ccccc1-c1ccc([C@@H]2[C@@H](C#N)N(C(=O)c3cccc(F)c3)[C@@H]2CO)cc1 | -13.3
COCC(=O)N1CC(=O)N2[C@H](C1)[C@H](c1ccc(C#CC3CCCC3)cc1)[C@@H]2CO | n

Screening results as filed in PubChem BioAssay.
